Experimental data as given in PubChem BioAssay AID1220 (Sanford-Burnham Center for Chemical Genomics, 2008).
The whole screen tested about 190,000 compounds, of which about 1,300 (0.68%) were called active. The sample holds actives, similar compounds and a random draw of the others, so the mix is not that of the screen. A number with no mark means an inactive call. No stated cut-off is given here; in the data, active means inhibition above about 50%; inactive means the rest.

target: Mannose-6-phosphate isomerase (Homo sapiens) (UniProt P34949); assay: human PMI inhibitors, high substrate, primary screen, biochemical, fluorescence intensity, high mannose 6-phosphate (AID 1220); details: recombinant PMI enzyme, coupled fluorescence intensity; at 20 µM; active compounds read high
Sequence (P34949 whole entry, looked up): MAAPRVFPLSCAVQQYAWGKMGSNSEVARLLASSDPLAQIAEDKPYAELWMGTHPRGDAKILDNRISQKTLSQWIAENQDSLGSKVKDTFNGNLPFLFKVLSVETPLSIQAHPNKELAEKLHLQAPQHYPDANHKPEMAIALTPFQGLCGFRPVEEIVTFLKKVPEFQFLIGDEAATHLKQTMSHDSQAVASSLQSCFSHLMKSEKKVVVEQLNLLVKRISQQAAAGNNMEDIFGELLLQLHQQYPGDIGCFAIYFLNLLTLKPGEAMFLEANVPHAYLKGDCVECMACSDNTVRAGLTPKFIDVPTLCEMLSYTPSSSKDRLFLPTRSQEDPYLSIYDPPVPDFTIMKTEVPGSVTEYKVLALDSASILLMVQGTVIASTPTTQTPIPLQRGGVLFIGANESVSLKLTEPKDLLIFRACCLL

| SMILES | inhibition |
| --- | --- |
| CCOC(=O)COc1ccc(/C=C/[N+](=O)[O-])c(OCC(=O)OCC)c1 | 1.7% |
| COc1ccc2[nH]c(=O)c(CN(Cc3cccs3)C(=S)Nc3cccc(C)c3)cc2c1 | 5% |
| Cc1ccc(Oc2c(F)c(F)nc(N3CCCC3)c2F)cc1 | 32.2% |
| Oc1ccc(/C=N/Nc2nc(N3CCCC3)nc(N3CCCC3)n2)cc1O | 27% |
| CCNc1nc(NCC)n2c(SCC(=O)c3ccc(C(C)C)cc3)nnc2n1 | -21% |
| CCOc1cc(NC(=S)Nc2cccc(C)c2)c(OCC)cc1NC(=O)CC(C)C | 17.5% |
| CCOC(=O)N1CCC(NC(=O)c2ccc3c(c2)N(Cc2ccccc2)CCS3)CC1 | 13.2% |
| CN1/C(=N\O)c2cccc3cccc1c23 | 42.5% |
| Cc1ccc(N=Cc2ccc(O)cc2O)cc1F | 9.7% |
| COCCn1c(N)c(C(=O)Nc2sc3c(c2C(=O)OC)CCCC3)c2nc3ccccc3nc21 | 11.1% |
| O=C(CCOc1ccccc1)Nc1cccc(S(=O)(=O)Nc2ccccc2Cl)c1 | 13.1% |
| Oc1[nH]c2ccccc2c1/C=N/c1nccs1 | -1% |
| C=CCOn1c(C)c(C(C)=O)c2c3nonc3ccc21 | 49.2% |
| CC(=O)C1=C(C)OC(N)=C(C#N)C1c1cccc([N+](=O)[O-])c1 (stereo not given) | 56.7% (active) |
| O=C(CSc1nnc(SCc2cccc3ccccc23)s1)Nc1ccc(C(=O)O)cc1 | 10.4% |
| Cc1cc(C)nc(N/N=C/c2cccc3ccccc23)n1 | -14.6% |
| Cc1ccc2nc(N3CCN(c4ccccc4F)CC3)c(C=O)c(=O)n2c1 | 19.9% |
| Cc1ccc(S(=O)(=O)N2CCN(c3ccc([N+](=O)[O-])c4cccnc34)CC2)cc1 | 20.2% |
| Cc1cc(-n2c(C)cc(C(=O)COc3ccccc3[N+](=O)[O-])c2C)no1 | 9.1% |
| CNS(=O)(=O)c1ccc(NC(=S)Nc2ccc3c(c2)OCO3)cc1 | 55.7% (active) |
| COc1nsnc1N1CCOCC1 | -11.2% |
| COc1cc(OC)c(C2CC(=O)N3CN(c4ccccc4C)CSC3=C2C#N)cc1OC (stereo not given) | -1.4% |

| SMILES | inhibition |
| --- | --- |
| O=C1C2C3C=CC(C3)C2C(=O)N1CNc1ccccc1 (stereo not given) | -1% |
| CCCCOc1ccc(C(=S)N2CCC(C(N)=O)CC2)cc1 | 9.1% |
| Cc1sc2nc3c(SC(C)C(=O)O)cc(C(=O)c4ccccc4O)cn3c(=O)c2c1C (stereo not given) | 69% (active) |
| Cc1nnc(N/N=C/c2ccco2)n1N | 56.6% (active) |
| CCCCn1c(N)c(S(=O)(=O)c2ccc(C)cc2)c2nc3ccccc3nc21 | 20.2% |
| COc1ccc(CN2CCNC(=O)C2CC(=O)N2CCCCO2)c(OC)c1 (stereo not given) | 27.5% |
| COc1ccccc1-n1cnnc1SCC(=O)N1CCN(S(=O)(=O)c2ccccc2)CC1 | 4.9% |
| Cc1cc(=O)n2nc(N3CCC(C(=O)NC4CCCc5ccccc54)CC3)sc2n1 (stereo not given) | -0.3% |
| CC(CC(=O)O)Nc1ccccc1O (stereo not given) | 49.3% |
| O=C(c1nc2ncccn2n1)N1CCN(c2ccc(F)cc2)CC1 | 15% |
| COc1ccc(-c2nc(C#N)c(N3CCN(c4cccc(Cl)c4)CC3)o2)cc1OC | 4.2% |
| Cc1nc2ccc(NC(=O)/C=C/C(=O)O)cc2nc1C | 42.9% |
| Cc1ccc(/C=C2\SC(=S)N(C3CCS(=O)(=O)C3)C2=O)o1 (stereo not given) | 41.2% |
| COc1cc2c(cc1NCc1ccccn1)oc1ccccc12 | 56.9% (active) |
| COc1ccc(-n2c(CSc3nc(C)cc(C)n3)nnc2SCC(=O)Nc2nccs2)cc1 | 1.3% |
| O=C(c1cnc2n(c1=O)CCS2)N(c1ccccc1)C1CCCCC1 | -10.4% |
| CC(NC(=O)Cc1ccccc1[N+](=O)[O-])c1ccccc1 (stereo not given) | 7.4% |
| COc1ccc(CCNC(=O)CS(=O)(=O)c2cn(CC(=O)N3CCOCC3)c3ccccc23)cc1OC | 51.4% (active) |
| CN(C)C(=O)c1cn(-c2ccccc2)nc1-c1cccs1 | -7.1% |
| COc1ccccc1NC(=O)c1sc2nc(-c3ccco3)ccc2c1N | 11.5% |
| O=C(NCC(c1cccnc1)N1CCN(c2ccccc2)CC1)C1CCCCC1 (stereo not given) | 8.8% |
| CCOC(=O)c1c(-c2ccc(C)s2)csc1NC(=O)c1ccco1 | 3.5% |

| SMILES | inhibition |
| --- | --- |
| CCN(CC)c1ccc(/C=C2/SC(=O)N(C(C)C)C2=O)o1 | 51.9% (active) |
| Cn1ccc2c([N+](=O)[O-])cccc2c1=O | 23.6% |
| Cc1ccc(C2C(C#N)=C(N)Oc3c2sc2ccccc32)o1 (stereo not given) | 57.5% (active) |
| Cc1sc(/N=C/c2c(O)ccc3ccccc23)c(C#N)c1C | -3.6% |
| CN(C)c1ccc2c(c1)OC(N)=C(C#N)C2c1cccc(F)c1 (stereo not given) | 25.2% |
| O=S(=O)(O/N=C1\CCCc2ccccc21)c1ccccc1 | -10.1% |
| O=C1c2ccccc2C(=O)N1Cc1nc(-c2ccccc2)no1 | -1.3% |
| CC(C)Cc1nc2oc3c(N4CCN(CCO)CC4)ncnc3c2c2c1CCCC2 | 2% |
| O=[N+]([O-])c1ccc(O)c(C=Nc2ccc3oc(Cc4ccc(Cl)cc4)nc3c2)c1 | 61.1% (active) |
| Cc1nc2c(C(=O)NCc3ccc4c(c3)OCO4)c[nH]n2c(=O)c1Cl | 7.8% |
| CC1Cc2nc(SCC(=O)N3CCCC3)n(C)c(=O)c2S1 (stereo not given) | 9.6% |
| CN(C)/C=C1/Oc2c(ccc3ccccc23)C1=O | 59.2% (active) |
| CC(C)(C)NCC(O)COc1ccccc1C(C)(C)C (stereo not given) | 2.5% |
| O=C1S/C(=C/c2ccc(N3CCOCC3)o2)C(=O)N1Cc1c(F)cccc1Cl | 5.6% |
| Cc1nc(C#N)c(N/N=C/c2cccc(Cl)c2)o1 | 12.6% |
| Cc1cc(F)ccc1N1CCC(N2CCN(CCC(C)C)C(CCO)C2)CC1 (stereo not given) | 4.2% |
| Cc1cc(C2=NNC(=NCCc3ccccc3)SC2)c(C)n1CC1CCCO1 (stereo not given) | -32.7% |
| Cc1cc(C)c2nc(N)sc2c1 | 7.6% |
| O=C(/C=C/c1c[nH]c2ccccc12)c1ccccc1 | 52.5% (active) |
| O=C(Nc1ncc(Cc2cccc(Cl)c2Cl)s1)c1ccc([N+](=O)[O-])cc1 | -1% |
| O=C(CNc1cccc2ccccc12)N/N=C/c1cccc(Oc2ccccc2)c1 | 51.8% (active) |
